Assay outcomes (PubChem BioAssay)
tim10-1 inh: growth inhibitors of tim10-1 mutant yeast, primary screen, luminescence, uHTS. inhibition, % at 20 µM. S. cerevisiae tim10-1 ts strain growth, BacTiter-Glo, 24 h. 2.2% of 330,000 active. AID 463190, 2010;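 active = inhibition of at least 40%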;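 also: mutant grown at 25 °C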
tim23-1 inh: growth inhibitors of tim23-1 mutant yeast, primary screen, luminescence, uHTS | S. cerevisiae tim23-1 growth, BacTiter-Glo luminescence, 24 h | inhibition, % at 20 µM | AID 463212, 2010 | 1.3% of 330,000 active;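 active = growth inhibition of the mutant yeast at or above 50%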;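 also: temperature-sensitive mutant grown at 25 °C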
PfHsp90 yeast 2: growth inhibition of PfHsp90-expressing yeast, primary screen, antimalarial PfHsp90 inhibitor project, S. cerevisiae, BacTiter-Glo luminescence, single point, set 2; BacTiter-Glo ATP, 48 h; yeast lacking PDR1 and PDR3 efflux regulators; inhibition, % at 9.4 µM; 0.32% of 310,000 active; AID 504621, 2011;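 active = every replicate shows inhibition above about 80%, whatever the replicate mean, limit read from the data; inconclusive = mean inhibition reaches the set limit but some replicate falls short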
TIM10 inh: growth inhibitors of isogenic TIM10 control yeast, primary screen, counter-screen for tim10-1 yeast inhibitor project, luminescence, uHTS; S. cerevisiae TIM10 strain growth, BacTiter-Glo luminescence, 24 h; inhibition, % at 10 µM; 1.4% of 330,000 active; AID 463195, 2010;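 active = inhibition of 40% or more at the single tested concentration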;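 also: wild-type TIM10 isogenic control strain grown at permissive 25 °C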
ATG4B inhibitor: ATG4B protease inhibitors, primary screen, biochemical, fluorescence, uHTS; Cysteine protease ATG4B (Homo sapiens), Q9Y4P1; ATG4B cleavage of LC3-PLA2, NBD-HPC fluorescence, 1 h; inhibition, % at 8.33 µM; 0.51% of 340,000 active; AID 504462, 2011; in the data active = inhibition above about 40%
Target sequence (Q9Y4P1 whole entry, looked up): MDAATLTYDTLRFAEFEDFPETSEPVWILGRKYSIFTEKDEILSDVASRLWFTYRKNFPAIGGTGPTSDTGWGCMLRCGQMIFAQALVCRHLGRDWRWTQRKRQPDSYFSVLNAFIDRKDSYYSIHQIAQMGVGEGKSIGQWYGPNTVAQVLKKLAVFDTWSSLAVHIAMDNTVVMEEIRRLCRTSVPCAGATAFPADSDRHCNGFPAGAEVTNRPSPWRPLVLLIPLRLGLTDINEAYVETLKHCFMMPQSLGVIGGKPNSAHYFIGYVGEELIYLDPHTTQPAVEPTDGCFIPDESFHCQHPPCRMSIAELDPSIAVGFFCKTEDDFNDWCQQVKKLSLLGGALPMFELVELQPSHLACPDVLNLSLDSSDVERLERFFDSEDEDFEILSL
SKKanGAS inh: S. pyogenes SKKanGAS growth inhibitors in kanamycin, primary screen, streptokinase expression inhibitor project, SKKanGAS strain, BacTiter-Glo luminescence. 6 h. inhibition, % at 7.5 µM. 1.3% of 300,000 active. AID 1662, 2009;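 active = mean replicate score, as percent of positive control median, at least 50; inconclusive = mean below 50 but one replicate at or above 50; inactive = mean and every replicate below 50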;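 also: strain carries kanamycin resistance gene driven by streptokinase promoter and grows in 40 µg/ml kanamycin; loss of luminescence reflects streptokinase promoter inhibition or plain growth inhibition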
tim10-1 confirm: growth inhibitors of tim10-1 mutant yeast, confirmation, single concentration, luminescence, S. cerevisiae; shares compounds with tim10-1 inh; S. cerevisiae tim10-1 ts strain growth, BacTiter-Glo, 24 h; inhibition, % at 20 µM; 56% of 7,400 active; AID 463213, 2010;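 active = inhibition of yeast growth at or above a set limit in either of two repeat tests at 20 µM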;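 also: tim10-1 mutant grown at permissive 25 °C to find synthetic lethal compounds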
Large screens that a line does not name were inactive (follow-up assays come after a bar, where shown). The list is not random: actives were taken first. Their share in the collection is about 4.7%.

CCOc1ccc(NC(=O)c2ccccc2O)cc1	none
COCc1nnc(NC(=O)c2cc3ccccc3o2)s1	none
Cc1ccc(NC(=S)Nc2cccc3ccccc23)cc1	none
COc1ccc(CN(CCN(C)C)c2ccccn2)cc1	none
O=C(CSc1cccc[n+]1[O-])Nc1cc(Cl)ccc1[N+](=O)[O-]	none (no result: SKKanGAS inh)
Oc1ccc(NC(=S)N=Nc2c(O)[nH]c3ccc(Br)cc23)cc1	none
O=[N+]([O-])c1ccc(N2CCCCCC2)c(S(=O)(=O)N2CCCCC2)c1	tim10-1 inh 47.8 | tim10-1 confirm inactive
Cn1c(=O)n(C/C=C/c2ccccc2)c(=O)c2c1nc1n2CCCN1c1ccc(F)cc1	tim10-1 inh 46 | tim10-1 confirm inactive
CCCCC(=O)NC(=S)Nc1ccc(NC(=O)C(C)C)c(OC)c1	tim10-1 inh 43 | tim10-1 confirm inactive
O=C(NNC(=S)Nc1cccc(C(F)(F)F)c1)c1cccc(Cl)c1	tim10-1 inh 50 | tim10-1 confirm 46
CCCN1C(=O)/C(=C/c2ccc(N3CCOCC3)cc2)NC1=S	none
COc1ccccc1C(C)NCC(=O)NCC(=O)Nc1ccc(F)c(F)c1F (stereo not given)	none
O=C(/C=C/c1c(Cl)nc2ccccn12)N1CCN(c2ccccc2F)CC1	tim10-1 inh 46 | tim10-1 confirm 36
O=C(Nc1ccccc1C(=O)O)c1cccc(NC(=O)c2ccccc2Br)c1	none
Cc1ccnc(NC(=S)N2CCN(c3cccc(C(F)(F)F)c3)CC2)c1	tim10-1 inh 43, SKKanGAS inh 68 | tim10-1 confirm inactive
O=C(NCCc1ccncc1)Nc1cccc(Cl)c1	none
COc1ccc(OC)c(N(CC(=O)N2CCC(C)CC2)S(=O)(=O)c2ccc(OC)c(OC)c2)c1	none
COc1cc(-c2nc(C(=O)NCC3CCCO3)cc3c2[nH]c2ccccc23)cc(OC)c1OC (stereo not given)	tim10-1 inh 42 (no result: PfHsp90 yeast 2) | tim10-1 confirm inactive
CSC[C@H](NC(=O)Cc1c(C)c2cc3c(C)c(C)oc3cc2oc1=O)C(=O)N[C@@H](Cc1ccccc1)C(=O)O	none
Cc1ccn2c(NC(C)(C)C)c(-c3cccs3)nc2c1	tim10-1 inh 44.3 | tim10-1 confirm inactive
O=C(O)c1ccc(OCCN2CCCC2=O)cc1	none
CNCCCOc1ccc(Cl)cc1C(C)(C)C	tim10-1 inh 41 | tim10-1 confirm inactive
CC(C)(C)c1nn(-c2ccccc2)c2[nH]c(=O)c(CNCc3ccc4c(c3)OCO4)cc12	tim10-1 inh 44 | tim10-1 confirm 32
O=[N+]([O-])c1cc(Cl)ccc1NCCNc1ncc(C(F)(F)F)cc1Cl	none
Cc1ccccc1-n1nc2c(c1NC(=O)CCCl)CSC2	none
Cc1cccc(NS(=O)(=O)c2cccc(C(=O)NCc3ccccc3CN3CCOCC3)c2)c1	none (no result: SKKanGAS inh)
O=C(Cc1cccs1)N/N=C/C=C\c1ccco1	none
Cc1c(C(=O)O)oc2ccc(S(=O)(=O)N3CCCC3)cc12	none
O=C(CSC1=NNC(c2ccccn2)S1)Nc1ccc(C(F)(F)F)cc1 (stereo not given)	none
CN(C)CCCC1Sc2ccccc2Sc2ccccc21 (stereo not given)	none
CCCN1C(=O)S/C(=C\c2ccc(N3CCOCC3)o2)C1=O	tim10-1 inh 45 | tim10-1 confirm 48
CC(=O)c1cnc2cc(-c3cccc(Br)c3)nn2c1C	none
CC(=O)C(Cl)C(=O)Nc1ccccc1 (stereo not given)	none (no result: tim10-1 inh, tim23-1 inh, TIM10 inh, SKKanGAS inh)
CCOC(=O)c1ccc(NC(=O)c2sc3nc4n(c(=O)c3c2C)CCC4)cc1	tim10-1 inh 48, SKKanGAS inh 62 | tim10-1 confirm inactive
COc1cc(/C=C/c2nc(-c3ccccc3O)n[nH]2)cc(OC)c1OC	tim10-1 inh 40.2 | tim10-1 confirm inactive
CCOc1ccc2nc(NCCCNS(=O)(=O)c3ccccc3)c(C#N)cc2c1	tim10-1 inh 42 | tim10-1 confirm inactive
CC1=CC(C)(C)N2C(=O)C3(SCC(=O)N3c3ccc(O)cc3)c3cc(C)cc1c32 (stereo not given)	tim10-1 inh 42.7 | tim10-1 confirm inactive
Cc1ccc(OCc2cc(C(=O)N3CCCCCCC3)no2)cc1C	none
Clc1ccc(-c2nn3c(C4COc5ccccc5O4)nnc3s2)cc1 (stereo not given)	tim10-1 inh 56 (no result: PfHsp90 yeast 2) | tim10-1 confirm 38
S=c1[nH]nc(-c2ccccc2Br)n1Cc1ccccc1	tim10-1 inh 41 | tim10-1 confirm inactive
Cc1occc1-c1nnc(SCC(=O)Nc2ccccc2N2CCCCC2)n1C	tim10-1 inh 47 | tim10-1 confirm inactive
CCn1c2ccccc2c2nnc(SCC(=O)NCc3cccs3)nc21	none
CCC(=O)Nc1ccc(C2C(=O)c3ccccc3C2=O)cc1	tim10-1 inh 42 | tim10-1 confirm inactive
Cc1ccc(S(=O)(=O)N2CCCCC2)cc1C(=O)OC1CCCCC1=O (stereo not given)	tim10-1 inh 40.6 (no result: PfHsp90 yeast 2) | tim10-1 confirm inactive
COc1ccc(-c2nn(-c3ccccc3)cc2C(=O)N2CCN(S(=O)(=O)c3ccccc3C#N)CC2)cc1	none (no result: PfHsp90 yeast 2)
COc1ccc(NC(=O)C2CCCN(c3ncnc4onc(-c5ccc(F)cc5)c34)C2)cc1 (stereo not given)	tim10-1 inh 42 | tim10-1 confirm inactive
COCCCNCCCOc1ccc(Cl)cc1C(C)(C)C	none
COc1ccc(C(CCNC(C)c2ccccc2)c2ccc(F)cc2)cc1 (stereo not given)	tim10-1 inh 51.2 | tim10-1 confirm 36.2
Cc1ccc2c(c1)c1c3n2CCN(CC(O)CNC(C)C)C3CCC1 (stereo not given)	none
O=C(CCN1C(=O)S/C(=C\c2ccccc2)C1=O)N1CCCCC1	tim10-1 inh 44 | tim10-1 confirm 39
Cc1ccccc1NC(=S)N1CCC(C(=O)c2ccc(F)cc2)CC1	tim10-1 inh 42 | tim10-1 confirm inactive
COc1ccc(C(OC(=O)c2ccco2)C(=O)NC2CCCCC2)cc1OC (stereo not given)	tim10-1 inh 45 (no result: PfHsp90 yeast 2) | tim10-1 confirm inactive
Cc1cc(-c2nc3ncccc3o2)ccc1N	none
CCCCN1CN(S(=O)(=O)c2ccc(OC)cc2)c2nc3ccccc3nc21	tim10-1 inh 45.8 | tim10-1 confirm inactive
O=C(NC(=S)Nc1ccc(-c2ccc(CO)o2)cc1)c1cccs1	none (no result: SKKanGAS inh)
